Laboratory results taken from PubChem BioAssay (Tox21).
Active and inactive are the calls of the source. The call rests on the fitted dose curve.

Target: Gonadotropin-releasing hormone receptor (Homo sapiens) (UniProt P30968)
Test: Human gonadotropin-releasing hormone receptor (GnRHR) small molecule agonists, calcium flux assay in GnRHR-HEK293 cells (AID 1920063); further: nearly all actives have a fitted effect of over 35% in size
Details: calcium flux fluorescence, agonist mode; series mostly up to 57.6 µM; activity change: at the top concentration
Source text: National Center for Advancing Translational Sciences [NCATS]
Division of Preclinical Innovation [DPI]
U.S. Environmental Protection Agency [EPA]
National Institutes of Environmental Health Sciences [NIEHS]
National Toxicology Program [NTP]
U.S. Food and Drug Administration [FDA]
Gonadotropin-releasing hormone receptor (GnRHR) is a G-protein-coupled receptor (GPCR) and acts (through phospholipase C) to increase intracellular inositol trisphosphate and then release intracellular calcium stores. Cell-based GnRHR-Hek293 calcium influx assay is using HEK293 cells that have been genetically engineered to express the human GnRHR, which activity can be measured by calcium signaling. A compound/drug can activate (agonist) GnRHR that can be monitored by levels of intracellular calcium.
GnRHR-HEK293 cells developed by Codex Corp contain human GnRHR reporter gene, which was stably integrated into HEK 293 cells. The compound activation can be detected by fluorescence intensity via calcium flux assay. This cell line has been used to screen the Tox21 10K compound library to identify GnRHR agonists.
GnRHR-Hek293 cells were dispensed at 1500cells/4uL/well in 1536-well black wall/clear bottom plates using a multidrop dispenser. After the assay plates were incubated at a 37 C/5% CO2 incubator for 18 hours, 4 uL of Calcium Dye Solution was added to each well. The plates were incubated at 37 C for 1 hour. For agonist mode, 23 nL of compounds dissolved in DMSO, positive controls or DMSO only was transferred to the assay plate by a pin tool station. The fluorescence intensity in the plates was measured using FDSS 7000EX kinetic plate reader with a filter set of Ex/Em=480/540 for 3 min at 1 sec intervals. Each test compound was measured at 15 concentrations and in triplicates.
On the % scale 0 is the no-effect control and ±100 the full control effect.

Sequence of Gonadotropin-releasing hormone receptor (Homo sapiens) (P30968 whole entry, looked up): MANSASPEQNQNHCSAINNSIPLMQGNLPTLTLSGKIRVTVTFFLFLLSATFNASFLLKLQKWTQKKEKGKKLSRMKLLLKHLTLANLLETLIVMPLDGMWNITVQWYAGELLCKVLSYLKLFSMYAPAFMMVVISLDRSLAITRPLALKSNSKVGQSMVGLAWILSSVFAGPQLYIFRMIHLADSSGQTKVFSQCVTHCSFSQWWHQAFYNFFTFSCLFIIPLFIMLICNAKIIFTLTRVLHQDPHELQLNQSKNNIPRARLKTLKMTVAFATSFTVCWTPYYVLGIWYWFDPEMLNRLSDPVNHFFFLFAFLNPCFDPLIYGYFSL

Question: `CCOc1ccc2nc(N)sc2c1` was tested. Which “activity change” value did it give?
Answer: The value was 3.16% (inactive).

Question: For `COc1ccc(CCN(C)CCCC(C#N)(c2ccc(OC)c(OC)c2)C(C)C)cc1OC` (stereo not given), which Potency is on record?
Answer: Its Potency is “inactive”.

Question: How did the “activity change” value turn out when `CCN(CC)C(=O)c1cc(S(=O)(=O)Cc2ccccc2)c(N2CCC(c3ccccc3)CC2)cc1N(CC)CCN(C)C` was run?
Answer: Its value is 4.36% [at 26.4 µM, stronger effect = higher value] (inactive).

Question: `O=Cc1cc(O)ccc1Br` was tested. Which “activity change” value did it give?
Answer: The value was 6.98% (inactive).

Question: With `COc1ccc(C2CNC(=O)C2)cc1OC1CCCC1` (stereo not given) as the compound, how does the “activity change” value read?
Answer: Its value is -0.499% [at 26.4 µM, stronger effect = higher value] (inactive).

Question: With `COc1cc2ncnc(Nc3cccc(Cl)c3)c2cc1OC` as the compound, how does the activity change read?
Answer: Its activity change is -1.73% [at 11.8 µM, stronger effect = higher value] (inactive).

Question: For `CCOC(=O)NCCOc1ccc(Oc2ccccc2)cc1`, which “activity change” value is on record?
Answer: Its value is -0.406% (inactive).

Question: How did the “activity change” value turn out when `COc1cc(C(C)(C)C)c(O)c(C(C)(C)C)c1` was run?
Answer: The value was 11.9% (inactive).

Question: With `CCOc1ccc(NS(=O)(=O)c2ccc(N)cc2)nn1` as the compound, how does the “activity change” value read?
Answer: Its value is 2.76% [at 26.4 µM, stronger effect = higher value] (inactive).

Question: With `c1ccc2c(c1)ccc1c3ccccc3ccc21` as the compound, how does the “activity change” value read?
Answer: The value was -0.221% [at 26.4 µM, stronger effect = higher value] (inactive).

Question: With `N[C@@H](CCC(=O)O)C(=O)O` as the compound, how does the “activity change” value read?
Answer: Its value is -0.112% (inactive).

Question: `Cc1c(-c2ccc(O)cc2)n(Cc2ccc(OCCN3CCCCCC3)cc2)c2ccc(O)cc12` was tested. Which “activity change” value did it give?
Answer: Its value is -0.469% [at 26.4 µM, stronger effect = higher value] (inactive).

Question: With `O=C(O)CCCCCCCCCCCBr` as the compound, how does the “activity change” value read?
Answer: Its value is -0.129% (inactive).

Question: With `Cc1ccc(O)c(C(=O)c2ccccc2)c1` as the compound, how does the “activity change” value read?
Answer: The value was 0.892% (inactive).

Question: With `CCC(C)C(C)=O` (stereo not given) as the compound, how does the “activity change” value read?
Answer: Its value is -1.88% (inactive).

Question: `CCN=C1C=CC(=C(c2ccc(N(CC)CC)cc2)c2ccc(N(CC)CC)cc2)c2ccccc21` was tested. Which “activity change” value did it give?
Answer: Its value is 2.12% (inactive).

Question: Which “activity change” value does the source give for `CCOc1ccc2nc(S(N)(=O)=O)sc2c1` here?
Answer: The value was -0.949% [at 26.4 µM, stronger effect = higher value] (inactive).

Question: Which activity change does the source give for `NC(Cc1ccc(F)cc1)C(=O)O` (stereo not given) here?
Answer: Its activity change is -0.388% [at 5.22 µM, stronger effect = higher value] (inactive).

Question: How did the “activity change” value turn out when `Cc1c(-c2cccnc2)c2ccccc2n1CCCCC(=O)O` was run?
Answer: The value was -0.663% (inactive).

Question: With `Nc1ccc([N+](=O)[O-])c(N)c1` as the compound, how does the “activity change” value read?
Answer: The value was -1.87% (inactive).

Question: With `O=C(N[C@H](CO)[C@H](O)c1ccc([N+](=O)[O-])cc1)C(Cl)Cl` as the compound, how does the “activity change” value read?
Answer: Its value is 2.48% (inactive).

Question: Which “activity change” value does the source give for `CCCCN(CCCC)CCC(O)c1cc2c(Cl)cc(Cl)cc2c2cc(C(F)(F)F)ccc12` (stereo not given) here?
Answer: The value was 0.203% [at 26.4 µM, stronger effect = higher value] (inactive).

Question: `CCO[C@@H]1O[C@H](C(COCc2ccccc2)OCc2ccccc2)[C@H](OCc2ccccc2)[C@H]1O` (stereo not given in full) was tested. Which “activity change” value did it give?
Answer: Its value is 6.67% [at 26.4 µM, stronger effect = higher value] (inactive).

Question: How did the “activity change” value turn out when `CCCCCCCCCCCCN(CCCCCCCCCCCC)CCCCCCCCCCCC` was run?
Answer: Its value is 0.0771% (inactive).

Question: How did the “activity change” value turn out when `C=C(C)c1cccc(C(=C)C)c1` was run?
Answer: Its value is -0.0012% (inactive).

Question: How did the “activity change” value turn out when `CCCCCCCCCCCCCCCCCCNC(=O)OC1CCN(C(=O)OC[C@H](COC(=O)N(Cc2cccc[n+]2CC)C(=O)c2ccccc2OC)OC)CC1` was run?
Answer: The value was 0.576% [at 26.4 µM, stronger effect = higher value] (inactive).

Question: How did the “activity change” value turn out when `CC1=C(C/C=C(\C)CCC[C@H](C)CCC[C@H](C)CCCC(C)C)C(=O)c2ccccc2C1=O` was run?
Answer: Its value is 0.901% [at 26.4 µM, stronger effect = higher value] (inactive).

Question: Which “activity change” value does the source give for `CCC(Cl)C(Cl)C(Cl)CC(Cl)C(Cl)C(C)Cl` (stereo not given) here?
Answer: The value was 0.869% (inactive).

Question: With `O=C(Nc1cccc(Cl)c1)OCC#CCCl` as the compound, how does the “activity change” value read?
Answer: Its value is -0.581% (inactive).

Question: `CCCCCCCC/C=C\CCCCCCCC(=O)OC(CO)CO` was tested. Which “activity change” value did it give?
Answer: The value was 0.442% (inactive).

Question: `CCCN(CCc1cccs1)[C@H]1CCc2c(O)cccc2C1` was tested. Which “activity change” value did it give?
Answer: The value was 4.1% [at 26.4 µM, stronger effect = higher value] (inactive).

Question: With `CC(=O)Nc1ccc(O)cc1` as the compound, how does the Potency read?
Answer: The Potency was “inactive”.

Question: With `CC1CCCCN1CCCOC(=O)c1ccc(OC2CCCCC2)cc1` (stereo not given) as the compound, how does the “activity change” value read?
Answer: Its value is 10.9% [at 26.4 µM, stronger effect = higher value] (inactive).

Question: Which “activity change” value does the source give for `CCCCN(CCCC)C(=S)SSC(=S)N(CCCC)CCCC` here?
Answer: The value was 1.04% (inactive).

Question: `CS(C)=O` was tested. Which “activity change” value did it give?
Answer: The value was 2.47% (inactive).

Question: Which “activity change” value does the source give for `C=C(C)C1CC=C(C)C(=O)C1` (stereo not given) here?
Answer: Its value is -1.01% (inactive).

Question: Which “activity change” value does the source give for `CCCC(=O)OC(C)(C)Cc1ccccc1` here?
Answer: The value was -0.398% (inactive).

Question: How did the “activity change” value turn out when `[Ca+2]` was run?
Answer: Its value is -0.941% (inactive).

Question: Which “activity change” value does the source give for `CCN(CC)CCNC(C(=O)OCCC(C)C)c1ccccc1` (stereo not given) here?
Answer: The value was 4.32% [at 26.4 µM, stronger effect = higher value] (inactive).

Question: For `O=C(OCC(O)CO)c1ccccc1Nc1ccnc2cc(Cl)ccc12` (stereo not given), which “activity change” value is on record?
Answer: The value was -0.0058% [at 26.4 µM, stronger effect = higher value] (inactive).
